From ChEMBL document CHEMBL3988442, “University of Dundee, Small-Polar-MMV Screening Library” (2021) come the findings set out here.

For this assay, the target named is T1, Methionyl-tRNA synthetase, putative (Leishmania donovani (strain BPK282A1)) (UniProt E9BF75).
T1 sequence (whole entry): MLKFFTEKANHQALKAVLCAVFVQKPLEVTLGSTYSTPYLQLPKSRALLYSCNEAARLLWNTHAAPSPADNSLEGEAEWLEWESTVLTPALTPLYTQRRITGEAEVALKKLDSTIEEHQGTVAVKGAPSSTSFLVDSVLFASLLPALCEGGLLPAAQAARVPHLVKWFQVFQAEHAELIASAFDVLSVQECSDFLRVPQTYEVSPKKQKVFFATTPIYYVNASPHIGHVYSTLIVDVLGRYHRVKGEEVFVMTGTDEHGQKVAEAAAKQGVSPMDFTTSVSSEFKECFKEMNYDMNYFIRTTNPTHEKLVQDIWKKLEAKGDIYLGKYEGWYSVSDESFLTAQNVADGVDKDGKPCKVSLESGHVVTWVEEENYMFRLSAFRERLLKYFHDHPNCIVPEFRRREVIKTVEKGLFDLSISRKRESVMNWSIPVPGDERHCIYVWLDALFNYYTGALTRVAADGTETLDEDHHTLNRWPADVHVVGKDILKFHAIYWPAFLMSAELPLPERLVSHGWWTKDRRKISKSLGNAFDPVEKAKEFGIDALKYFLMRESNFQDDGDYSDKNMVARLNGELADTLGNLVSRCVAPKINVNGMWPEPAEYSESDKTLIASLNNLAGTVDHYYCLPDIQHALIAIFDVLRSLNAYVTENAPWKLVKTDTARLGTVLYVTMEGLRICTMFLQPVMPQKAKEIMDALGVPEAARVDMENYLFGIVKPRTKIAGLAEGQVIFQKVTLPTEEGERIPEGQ
Kind of assay: Leishmania donovani Methionine tRNA synthetase (LdMetRS):v7. Dose response assay. The format is functional. Further details: conc 80 nM, time 150 minutes.

With `OB1OCc2cc(Cl)ncc21`, the PXC50 by setting is: (MAX_EFFECT 7.762557078) < 4; (MAX_EFFECT 14.1509434) < 4.
In the case of `CC(=O)N1CCN(C(=O)c2ccc3ccc(N4CCN(S(C)(=O)=O)CC4)n3c2)CC1`, the PXC50 runs as follows: (BOTTOM 3.542001412, HILLSLOPE 2.454286416, MAX_EFFECT 62.83018868, TOP 64.11209582) 4.91; (BOTTOM 3.854741042, HILLSLOPE 2.302398718, MAX_EFFECT 55.70776256, TOP 55.14895524) 4.97.
As to `Nc1cc(O)c(Cl)cc1Cl`, the PXC50 is < 3 (MAX_EFFECT 7.034220532) and < 3 (MAX_EFFECT 11.44708423).
Turning to `Cc1nc(N(C)CC(=O)N2CCCC2)c2c3c(sc2n1)CCCC3`, the PXC50 was < 4 (MAX_EFFECT 3.703703704) and < 4 (MAX_EFFECT 3.733333333).
Consider `Nc1noc2ccc(-c3cnc4ccc(NCc5ccccn5)nn34)cc12`, for which the PXC50 is, setting by setting: (MAX_EFFECT 7.291666667) < 4; (MAX_EFFECT 11.84210526) < 4.
Consider `COCCNc1ccc2ncc(-c3ccc4onc(N)c4c3)n2n1`, for which the PXC50 (MAX_EFFECT 3.125) is < 4 and the PXC50 (MAX_EFFECT 3.947368421) was < 4.
For the compound `CCn1ncc(-c2cc(C(F)(F)F)nc(N3CCC(N)CC3)n2)c1C`, the PXC50 reads like this: (MAX_EFFECT 0.522193211) < 4; (MAX_EFFECT 1.305483029) < 4.
Regarding `CCc1nc(NCCCOC(C)C)c2c3c(sc2n1)CCC3`, the PXC50 is < 4 (MAX_EFFECT 10.56511057) and < 4 (MAX_EFFECT 12.06030151).
In the case of `CC(C)C[C@H](N)COc1ccc(Cl)cc1C(=O)c1ccccc1`, the PXC50 (MAX_EFFECT 7.036247335) is < 4 and the PXC50 (MAX_EFFECT 9.316770186) was < 4.
`Cc1ccc(-c2cc(C(F)(F)F)nc(NCCN(C)C)n2)cc1`: the PXC50 is, setting by setting: (MAX_EFFECT 8.163265306) < 4; (MAX_EFFECT 8.333333333) < 4.
With `Cc1nn(C)cc1-c1cc(C(F)(F)F)nc(NC2CCN(C)CC2)n1`, the PXC50 is < 4 (MAX_EFFECT 9.138381201) and < 4 (MAX_EFFECT 9.921671018).
For `CNc1nc(C)nc(N2CCc3cc(C(=O)NCc4ccc(-c5nccn5C)cc4Cl)ccc32)n1`, the PXC50 runs as follows: (MAX_EFFECT 28.67132867) < 4; (MAX_EFFECT 30.23255814) < 4.
In the case of `Cc1cc2c(N3CCN(C)CC3)nc(-c3cccnc3)nc2s1`, the PXC50 runs as follows: (MAX_EFFECT 6.010928962) < 4; (MAX_EFFECT 7.486631016) < 4.
For `CS(=O)(=O)N1CCN(c2ccc3ccc(C(=O)NCCO)cn23)CC1`, the PXC50 was < 4 (MAX_EFFECT 34.44976077) and < 4 (MAX_EFFECT 46.06946984).
For the compound `CCc1nc(-n2nc(C)cc2N)c2c3c(sc2n1)CCCC3`, the PXC50 runs as follows: (MAX_EFFECT 9.836065574) < 4; (MAX_EFFECT 10.69518717) < 4.
On to `Cc1ccc(N2CCCC(N(C)c3ncnc4c3CCC4)C2)nn1` (stereo not given), for which the PXC50 is, setting by setting: (MAX_EFFECT 10.79812207) < 4; (MAX_EFFECT 20.18518519) < 4.
Take `CC(C)(N)c1cc(Cl)cc(Cl)c1`: the PXC50 reads like this: (MAX_EFFECT 14.47084233) < 3; (MAX_EFFECT 21.86311787) < 3.
Consider `CCOC(=O)c1sc2nc(C)nc(NC3CCN(C4CC4)CC3)c2c1C`, for which the PXC50 was < 4 (MAX_EFFECT 19.59798995) and < 4 (MAX_EFFECT 24.32432432).
`Cc1nc(N2CCC(C(N)=O)CC2)c2c3c(sc2n1)CC(C)CC3` (stereo not given): the PXC50 (MAX_EFFECT 5.852417303) is < 4 and the PXC50 (MAX_EFFECT 9.319899244) is < 4.
In the case of `CNc1nc(CN2CCOCC2)nc2sc3c(c12)CCC(C)C3` (stereo not given), the PXC50 was < 4 (MAX_EFFECT 4.668304668) and < 4 (MAX_EFFECT 7.035175879).
Turning to `O=C(c1c[nH]cn1)N1CCC(F)(F)C2(CCN(c3ncccn3)C2)C1` (stereo not given), the PXC50 (MAX_EFFECT 6.572769953) is < 4 and the PXC50 (MAX_EFFECT 11.2962963) was < 4.
Regarding `Cc1nc(NC(C)C(=O)O)c2c3c(sc2n1)CCCC3` (stereo not given), the PXC50 is, setting by setting: (MAX_EFFECT 7.035175879) < 4; (MAX_EFFECT 8.5995086) < 4.
Turning to `Cc1cc2c(N3CCC(C(N)=O)CC3)nc(-c3cccnc3)nc2s1`, the PXC50 (MAX_EFFECT 10.38251366) was < 4 and the PXC50 (MAX_EFFECT 13.36898396) is < 4.
`Cc1sc2nc(-c3cccs3)nc(N(C)CC(=O)NC3CC3)c2c1C`: the PXC50 is < 4 (MAX_EFFECT 6.361323155) and < 4 (MAX_EFFECT 7.808564232).
On to `Cc1nc(NC(CC(C)C)C(=O)O)c2c3c(sc2n1)CCC3` (stereo not given), for which the PXC50 runs as follows: (MAX_EFFECT 14.004914) < 4; (MAX_EFFECT 14.57286432) < 4.
`COCCN(Cc1cnn(C)c1)c1nc(C)nc2sccc12`: the PXC50 by setting is: (MAX_EFFECT 10.70496084) < 4; (MAX_EFFECT 11.48825065) < 4.
On to `CS(=O)(=O)N1CCN(c2ccc3cnc(C(=O)NC4CCCC4)cn23)CC1`, for which the PXC50 is < 4 (MAX_EFFECT 8.333333333) and < 4 (MAX_EFFECT 13.54166667).
On to `FC1(F)CCN(Cc2cccnc2)CC12CCN(c1cnccn1)C2` (stereo not given), for which the PXC50 by setting is: (MAX_EFFECT 4.081632653) < 4; (MAX_EFFECT 6.355140187) < 4.
Turning to `Cc1nc(N[C@@H](Cc2ccccc2)C(=O)O)c2c3c(sc2n1)CCCC3`, the PXC50 by setting is: (MAX_EFFECT 23.48484848) < 4; (MAX_EFFECT 27.55102041) < 4.
On to `Cc1sc2nc(CN3CCOCC3)nc(NS(C)(=O)=O)c2c1C`, for which the PXC50 (MAX_EFFECT 10.38251366) is < 4 and the PXC50 (MAX_EFFECT 12.29946524) was < 4.
